# Measurements from PubChem BioAssay AID1645838 (ICCB-Longwood Screening Facility, Harvard Medical School, 2021).
# Screen size: about 2,000 compounds; about 100 (5%) were called active. This is one part of a sample in which actives are shown more often than they occur. Cut-off read from the data, not from the text of the source: active = z-score above about 2; inactive = the rest.
# Assay: supercomplex reporter luminescence per Hoechst cell count – Hoechst nuclei count (AID 1645838);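 note: control cybrid cells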;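 for z-score: higher means more mitochondrial supercomplex formation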
# Conditions: Cells, luminescence/Hoechst cell count ratio; for z-score: stronger effect = higher value; for cell count: measured here: cell number, Hoechst nuclei count
# [1] = library stock concentration (final well concentration not given) 46 uM
# [2] = library stock concentration (final well concentration not given) 80 uM
# [3] = library stock concentration (final well concentration not given) 278 uM
# [4] = library stock concentration (final well concentration not given) 400 uM
# [5] = library stock concentration (final well concentration not given) 1.67 mM
# [6] = library stock concentration (final well concentration not given) 2 mM
# [7] = library stock concentration (final well concentration not given) 10 mM
smiles,measurement,setting,value
O=C(Nc1cccc(Nc2ncc(Br)c(NCCc3cnc[nH]3)n2)c1)N1CCCC1,outcome,library stock 10 mM,inactive; censored for cell count
same,z-score,[1],-0.139 (inactive)
same,z-score,[2],-0.647 (inactive)
same,z-score,[3],0.0145 (inactive)
same,z-score,[4],-0.129 (inactive)
same,z-score,[5],3.24 (active)
same,z-score,[6],0.129 (inactive)
same,cell count,[1],5940
same,cell count,[2],4860
same,cell count,[3],6000
same,cell count,[4],4520
same,cell count,[5],2060
same,cell count,[6],3760
O=C(O)CCC/C=C\CC1C(=O)C[C@@H](O)[C@@H]1/C=C/[C@@H](O)COc1ccccc1 (stereo not given in full),z-score,,0.988 (inactive)
same,cell count,,5150
CCN(CC)C(=O)CCC/C=C\C[C@@H]1[C@@H](/C=C/[C@@H](O)CCc2ccccc2)[C@H](O)C[C@@H]1O,z-score,,0.309 (inactive)
same,cell count,,5000
CCCCCCCC/C=C\CCCCCCCCCCCC(N)=O,z-score,,-0.128 (inactive)
same,cell count,,5640
CCCCCCCCCCCCCCCCCC(=O)NCCO,z-score,,-0.675 (inactive)
same,cell count,,6070
O=C(C(=O)c1ccc(Cl)cc1)c1ccc(Cl)cc1,z-score,[1],0.501 (inactive)
same,z-score,[3],0.0434 (inactive)
same,z-score,[5],0.0353 (inactive)
same,z-score,[7],-0.186 (inactive)
same,cell count,[1],6500
same,cell count,[3],6290
same,cell count,[5],6800
same,cell count,[7],6380
NC(=NCC[C@H](N)C(=O)O)NO,z-score,,-0.121 (inactive)
same,cell count,,4620
CCN(CC)c1ccc(C=NNC(=O)c2ccc(O)cc2)cc1,z-score,[1],-0.275 (inactive)
same,z-score,[3],-0.201 (inactive)
same,z-score,[5],-0.4 (inactive)
same,z-score,[7],2.2 (active)
same,cell count,[1],6830
same,cell count,[3],6590
same,cell count,[5],6690
same,cell count,[7],3360
CCCCC/C=C\C/C=C\C/C=C\C/C=C\CCCCNC(=O)c1ccc(O)cc1,z-score,,-0.229 (inactive)
same,cell count,,5700
CCC(=C(CC)c1ccc(O)cc1)c1ccc(O)cc1,z-score,[2],0.303 (inactive)
same,z-score,[4],0.161 (inactive)
same,z-score,[6],-0.198 (inactive)
same,z-score,[7],-1.11 (inactive)
same,cell count,[2],5780
same,cell count,[4],5910
same,cell count,[6],5930
same,cell count,[7],5450
CC(OC1OCCN(Cc2n[nH]c(=O)[nH]2)C1c1ccc(F)cc1)c1cc(C(F)(F)F)cc(C(F)(F)F)c1 (stereo not given),z-score,[2],-0.483 (inactive)
same,z-score,[4],-0.157 (inactive)
same,z-score,[6],-0.324 (inactive)
same,z-score,[7],1.44 (inactive)
same,cell count,[2],5120
same,cell count,[4],5200
same,cell count,[6],4790
same,cell count,[7],2820
CCCCCCCC/C=C\CCCCCCCC(=O)N[C@@H](CO)C(=O)O,z-score,,0.0618 (inactive)
same,cell count,,5160
NCC(=O)Nc1ccc(-n2nc(C(F)(F)F)cc2-c2ccc3c(ccc4ccccc43)c2)cc1,outcome,library stock 10 mM,inactive; censored for cell count
same,z-score,[2],-0.354 (inactive)
same,z-score,[4],-0.201 (inactive)
same,z-score,[6],4.63 (active)
same,cell count,[2],6120
same,cell count,[4],5230
same,cell count,[6],2710
Cc1nnsc1C(=O)Nc1ccc(-n2nc(C(F)(F)F)cc2C(F)(F)F)cc1,z-score,,0.284 (inactive)
same,cell count,,4970
CCCCCCCCCCCCCCC(=O)NCCO,z-score,[1],-0.0121 (inactive)
same,z-score,[3],0.19 (inactive)
same,z-score,[5],-0.219 (inactive)
same,z-score,[7],0.291 (inactive)
same,cell count,[1],6780
same,cell count,[3],6410
same,cell count,[5],7210
same,cell count,[7],6620
CC(=O)c1cccc(NC(=O)CN2CCc3cc4c(cc3C2)OCCCO4)c1,z-score,[2],0.0242 (inactive)
same,z-score,[4],0.451 (inactive)
same,z-score,[6],-0.169 (inactive)
same,z-score,[7],0.0588 (inactive)
same,cell count,[2],4960
same,cell count,[4],4830
same,cell count,[6],4760
same,cell count,[7],4740
COc1cc2nc(N3CCCN(C)CC3)nc(NC3CCN(Cc4ccccc4)CC3)c2cc1OC,z-score,,-0.382 (inactive)
same,z-score,[1],-0.481 (inactive)
same,z-score,[3],-0.471 (inactive)
same,z-score,[5],0.298 (inactive)
same,z-score,[7],10.9 (active)
same,cell count,,5260
same,cell count,[1],6510
same,cell count,[3],6560
same,cell count,[5],5890
same,cell count,[7],2180
COc1cc2c(NC3CCN(C(C)C)CC3)nc(C3CCCCC3)nc2cc1OCCCN1CCCC1,z-score,[1],-0.551 (inactive)
same,z-score,[3],-0.34 (inactive)
same,z-score,[5],-0.454 (inactive)
same,z-score,[7],0.796 (inactive)
same,cell count,[1],6710
same,cell count,[3],5680
same,cell count,[5],6450
same,cell count,[7],1730
COc1cc2c(NC3CCN(CC4CCCCC4)CC3)nc(N3CCCN(C(C)C)CC3)nc2cc1OCCCN1CCCCC1,outcome,library stock 10 mM,inactive; censored for cell count
same,z-score,[2],-0.365 (inactive)
same,z-score,[4],-0.622 (inactive)
same,z-score,[6],0.193 (inactive)
same,cell count,[2],6230
same,cell count,[4],6560
same,cell count,[6],4370
CCCCCC(=O)CC[C@H]1C(=O)C=C[C@@H]1C/C=C\CCCC(=O)O,z-score,,1.09 (inactive)
same,cell count,,5090
CC(C)(C)OC(=O)N1CCC(OC2CCNCC2)CC1,z-score,[2],0.0198 (inactive)
same,z-score,[4],0.196 (inactive)
same,z-score,[6],0.447 (inactive)
same,z-score,[7],0.428 (inactive)
same,cell count,[2],4690
same,cell count,[4],4710
same,cell count,[6],4640
same,cell count,[7],4420
Cc1cc(CS(=O)(=O)c2ccccc2)cc(OCc2ccc(CN3CCCC3CO)cc2)c1 (stereo not given),z-score,[1],-0.0615 (inactive)
same,z-score,[3],-0.164 (inactive)
same,z-score,[5],-0.0708 (inactive)
same,z-score,[7],-0.221 (inactive)
same,cell count,[1],5870
same,cell count,[3],5750
same,cell count,[5],5420
same,cell count,[7],5130
CCCCCCCCCCCCC/C=C/[C@@H](O)[C@H](CO)NC(=O)CCCCC,z-score,,-0.258 (inactive)
same,cell count,,5330
CC(/C=C/C(=O)NO)=C\[C@@H](C)C(=O)c1ccc(N(C)C)cc1,outcome,,inactive; censored for cell count
Cc1ccc(NC(=O)CCCCCC(=O)Nc2ccccc2N)cc1,z-score,,1.29 (inactive)
same,cell count,,4790
Cc1ccc(C(=O)NCCCCCC(=O)Nc2ccccc2N)cc1,z-score,[2],0.128 (inactive)
same,z-score,[4],0.271 (inactive)
same,z-score,[6],0.708 (inactive)
same,z-score,[7],4.86 (active)
same,cell count,[2],5180
same,cell count,[4],5260
same,cell count,[6],4840
same,cell count,[7],3070
CN(C)c1ccc(C(=O)NCCCCCCC(=O)NO)cc1,z-score,,6.25 (active)
same,cell count,,3650
CN(C)c1ccc(C(=O)NCCCCCC(=O)NO)cc1,z-score,,0.156 (inactive)
same,cell count,,5320
CCOC(=O)NCCCC(=O)NCCc1ccccc1,z-score,[1],-0.07 (inactive)
same,z-score,[3],-0.00876 (inactive)
same,z-score,[5],-0.143 (inactive)
same,z-score,[7],-0.14 (inactive)
same,cell count,[1],5970
same,cell count,[3],5710
same,cell count,[5],5220
same,cell count,[7],5550
CCCCC[C@H](O)/C=C/[C@@H]1[C@@H](CCCCCCC(=O)O)[C@H](O)C[C@@H]1O,z-score,,-0.12 (inactive)
same,cell count,,5440
CC(C)CC[C@@H](O)[C@@H](C)C1CCC2C3CC=C4C[C@@H](O)CC[C@]4(C)C3CC[C@@]21C (stereo not given in full),z-score,,-0.379 (inactive)
same,cell count,,5080
COC(=O)CCC[C@H](O)[C@H](O)CO,z-score,,-0.313 (inactive)
same,cell count,,5480
CCCCCC/C=C\CCCC(=O)CC(=O)N[C@H]1CCOC1=O,z-score,,0.196 (inactive)
same,cell count,,5220
